Reference: PubChem BioAssay (Tox21)
Inconclusive results are not listed. Where a call stands in place of a potency, no number is given. Activity calls are given as the source filed them. Unless noted, the call rests on the fitted dose curve; in most records, active means well fitted cell-killing curve with a large enough effect in the repeat runs; inconclusive means weak or mixed curves, or effect the other way; inactive means flat fitted curve, though single readings scatter. Positions of bridges follow the written chain, without caps; N, C: chain ends. Non-standard residues stand in square brackets, D forms with d. Residues, ends and D or L forms follow the SMILES beside them. *: point of attachment. X1 = CC[C@@H](C)[C@@H](N)C1=N[C@H](C(=O)*)CS1; d(aIle) = CC[C@H](C)[C@@H](N)C(=O)O; dOrn = NCCC[C@@H](N)C(=O)O

Test: qHTS assay to identify small molecule antagonists of the estrogen receptor alpha (ER-alpha) signaling pathway using the BG1 cell line (AID 743080; calls by dose curve;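 further: BG1 cells stimulated with 17beta-estradiol alongside compound; nearly all actives have a fitted effect of over 25% in size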)
Settings: BG1Luc4E2 ERE-luciferase antagonist mode, luminescence; series mostly up to 70.3 µM
In short: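 Luminescence from a 4×ERE-luciferase reporter in BG1-Luc-4E2 cells served as read-out. Cells, pre-cultured 5 days in stripped-serum phenol-red-free medium, were exposed to compound with 17beta-estradiol co-stimulation for 21.5 h at 37 C.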

Row | Structure (SMILES) | Potency
1 | CC(C)C[C@H](NC(=O)[C@@H](COC(C)(C)C)NC(=O)[C@H](Cc1ccc(O)cc1)NC(=O)[C@H](CO)NC(=O)[C@H](Cc1c[nH]c2ccccc12)NC(=O)[C@H](Cc1cnc[nH]1)NC(=O)[C@@H]1CCC(=O)N1)C(=O)N[C@@H](CCCN=C(N)N)C(=O)N1CCC[C@H]1C(=O)NNC(N)=O | inactive
2 | NC(N)=NCCCCN=C(N)N | inactive
3 | COc1ccc(/C=N/NC(=O)c2ccncc2)c(C(=O)O)c1OC | inactive
4 | O=C1CCC(c2ccc(-n3ccnc3)cc2)=NN1 | inactive
5 | Cc1cnc(C(=O)O)c[n+]1[O-] | inactive
6 | NCC(O)CC(=O)O (stereo unspecified) | inactive
7 | Nc1nc(/C(=C/CC(=O)O)C(=O)N[C@@H]2C(=O)N3C(C(=O)O)=CCS[C@H]23)cs1 | inactive

Test: qHTS assay to identify small molecule antagonists of the estrogen receptor alpha (ER-alpha) signaling pathway using the BG1 cell line - cell viability counter screen (AID 743081);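 further: compound given together with 17beta-estradiol as the ER stimulus; nearly all actives have a fitted effect of over 45% in size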; further: potency means the concentration at half of the fitted maximal effect
Settings: BG1Luc4E2 viability, CellTiter-Fluor, 22 h; series mostly up to 70.3 µM

Row | Structure (SMILES) | Potency
8 | CCN(CC)CC#CCOC(=O)C(O)(c1ccccc1)C1CCCCC1 (stereo unspecified) | 9.44 µM (active)
9 | CC(=O)O[C@H]1C[C@@H]2CC[C@@H]3[C@H](CC[C@@]4(C)[C@H]3C[C@H]([N+]3(C)CCCCC3)[C@@H]4OC(C)=O)[C@@]2(C)C[C@@H]1[N+]1(C)CCCCC1 | inactive
10 | CCN(CC)CCOC[C@H]1O[C@@H](O)[C@H](OCCN(CC)CC)[C@@H](O)[C@@H]1O | inactive
11 | CN=C(N)NCCC[C@H](N)C(=O)O | inactive
12 | CSCC[C@H](NC(=O)[C@H](Cc1ccc(OS(=O)(=O)O)cc1)NC(=O)[C@@H](N)CC(=O)O)C(=O)NCC(=O)N[C@@H](Cc1c[nH]c2ccccc12)C(=O)N[C@@H](CCSC)C(=O)N[C@@H](CC(=O)O)C(=O)N[C@@H](Cc1ccccc1)C(N)=O | inactive
13 | CCOC(=O)COc1ccc2c(=O)cc(-c3ccccc3)oc2c1 | inactive
14 | CC[C@@H](C)[C@H](N)C(=O)O | inactive
15 | CCCCCCCCCCCC[n+]1ccc2ccccc2c1 | 26.6 µM (active)
16 | O=C1CC[C@@H](C(=O)N[C@H]2C[C@@H]2c2ccccc2)N1 | inactive
17 | CC(C)(S)C(=O)N[C@@H](CS)C(=O)O | inactive
18 | CC(C)(C)C(=O)OCC(=O)[C@H]1CC[C@H]2[C@@H]3CCC4=CC(=O)CC[C@]4(C)[C@H]3CC[C@]12C | inactive
19 | NC[C@H]1O[C@H](O[C@H]2[C@H](O)[C@@H](O[C@H]3O[C@H](CO)[C@@H](O)[C@H](N)[C@H]3O)[C@H](N)C[C@@H]2N)[C@H](N)C[C@@H]1O | inactive
20 | C/C(=C\C(=O)OCCCCCCCCC(=O)O)C[C@@H]1OC[C@H](C[C@@H]2O[C@H]2[C@@H](C)[C@H](C)O)[C@@H](O)[C@H]1O | inactive
21 | O=P(O)(O)C(O)(Cn1ccnc1)P(=O)(O)O | inactive
22 | CCOc1ccc(S(=O)(=O)O)c2cccnc12 | inactive
23 | FC(F)(F)COCC(F)(F)F | inactive
24 | CC(=NCc1ccccc1)c1ccccc1O | inactive

Row | Structure (SMILES) | Potency
25 | CC(=O)OCC(=O)[C@@]1(O)CC[C@H]2[C@@H]3CCC4=CC(=O)CC[C@]4(C)C3=CC[C@@]21C | inactive
26 | O=C(O)/C=C/C(=O)Nc1ccc(S(=O)(=O)Nc2nccs2)cc1 | inactive
27 | Cc1onc(-c2c(F)cccc2Cl)c1C(=O)N[C@@H]1C(=O)N2[C@@H]1SC(C)(C)[C@@H]2C(=O)O | inactive
28 | O=C(O)c1cc2cc(Cc3cccnc3)ccc2o1 | inactive
29 | CC[C@@H](C)[C@@H](N)C1=N[C@H](C(=O)N[C@@H](CC(C)C)C(=O)N[C@@H](CCC(=O)O)C(=O)N[C@@H](C(=O)N[C@@H]2CCCCNC(=O)[C@@H](CC(N)=O)NC(=O)[C@@H](CC(=O)O)NC(=O)[C@@H](Cc3cnc[nH]3)NC(=O)[C@@H](Cc3ccccc3)NC(=O)[C@@H]([C@H](C)CC)NC(=O)[C@@H](CCCN)NC2=O)[C@@H](C)CC)CS1 (X1-LE[d(aIle)][dK][dOrn][dI][dF][dH][dD][dN]; lactam 4-C) | inactive
30 | NC(=O)[C@H]1O[C@@H](O)[C@H](O)[C@@H](O)[C@@H]1O | inactive
31 | CC(C)C[C@H](NC(=O)[C@@H](COC(C)(C)C)NC(=O)[C@H](Cc1ccc(O)cc1)NC(=O)[C@H](CO)NC(=O)[C@H](Cc1c[nH]c2ccccc12)NC(=O)[C@H](Cc1cnc[nH]1)NC(=O)[C@@H]1CCC(=O)N1)C(=O)N[C@@H](CCCN=C(N)N)C(=O)N1CCC[C@H]1C(=O)NNC(N)=O | inactive
32 | Cc1c(N)nc([C@H](CC(N)=O)NC[C@H](N)C(N)=O)nc1C(=O)N[C@H](C(=O)N[C@H](C)[C@@H](O)[C@H](C)C(=O)N[C@H](C(=O)NCCc1nc(-c2nc(C(=O)NCCCCN=C(N)N)cs2)cs1)[C@@H](C)O)[C@@H](O[C@@H]1O[C@@H](CO)[C@@H](O)[C@H](O)[C@@H]1O[C@H]1O[C@H](CO)[C@@H](O)[C@H](OC(N)=O)[C@@H]1O)c1cnc[nH]1 | inactive
33 | COc1ccc(/C=N/NC(=O)c2ccncc2)c(C(=O)O)c1OC | inactive
34 | O=C1CCC(c2ccc(-n3ccnc3)cc2)=NN1 | inactive
35 | Cc1cnc(C(=O)O)c[n+]1[O-] | inactive
36 | COc1c(Br)cc(Br)c(C)c1Br | inactive
37 | NCC(O)CC(=O)O (stereo unspecified) | inactive
38 | O=C(N[C@H](CO)[C@H](O)c1ccc([N+](=O)[O-])cc1)C(Cl)Cl | inactive
39 | O=C(CCCN1CCN2CCCC2C1)c1ccc(F)cc1 (stereo unspecified) | inactive
40 | Nc1nc(/C(=C/CC(=O)O)C(=O)N[C@@H]2C(=O)N3C(C(=O)O)=CCS[C@H]23)cs1 | inactive
41 | O=C1c2ccccc2CN2C(=O)c3ccccc3CN12 | inactive
